# Source: PubChem BioAssay
# D1 antagonist = Antagonist of Human D 1 Dopamine Receptor: qHTS. D(1A) dopamine receptor (Homo sapiens), P21728. HEK293 TREx D1 cells, calcium flux, dopamine EC80; stronger effect = lower value. activity change, negative = inhibition, % at 10 µM. actives 3.2% (n = 360,000). AID 504652, 2011; in the data active = activity change below about -30%; also: % is scaled to controls: 0 for no effect and ±100 for the full control effect
#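 Inducible Hek293 Trex D1 cells (tetracycline, overnight, 30 C). Calcium dye 30–90 min RT. Antagonist mode: EC80 dopamine added after 180 s compound read.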
# DRD3 antagonist = qHTS of D3 Dopamine Receptor Antagonist: qHTS. actives 2.5% (n = 360,000). D3R cells, DiscoveRx beta-arrestin luminescence, antagonist mode; stronger effect = lower value. max response, negative = inhibition, %; in the data active = max response below about -50%; inconclusive = no clear call, values can overlap the other calls; also: % is scaled to controls: 0 for no effect and ±100 for the full control effect
# Target sequence (P35462 whole entry, looked up): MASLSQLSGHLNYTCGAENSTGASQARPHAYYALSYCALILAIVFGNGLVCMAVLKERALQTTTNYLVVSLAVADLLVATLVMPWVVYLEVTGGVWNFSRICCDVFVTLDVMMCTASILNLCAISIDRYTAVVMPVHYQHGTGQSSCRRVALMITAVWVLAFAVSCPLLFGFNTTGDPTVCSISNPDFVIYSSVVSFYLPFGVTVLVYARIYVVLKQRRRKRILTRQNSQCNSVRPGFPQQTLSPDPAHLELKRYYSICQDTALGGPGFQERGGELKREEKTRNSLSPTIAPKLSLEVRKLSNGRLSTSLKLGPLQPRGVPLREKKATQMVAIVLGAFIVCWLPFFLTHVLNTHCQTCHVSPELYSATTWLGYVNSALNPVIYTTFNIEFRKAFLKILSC
#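 Cells expressing the human receptor were seeded at 1500 cells/well, incubated overnight at 37 degrees C in 5% CO2, then exposed to library compounds with dopamine controls for 90 minutes at 37 degrees C before luminescent detection.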
# D1 PAM = Potentiators of Human D1 Dopamine Receptor: qHTS. HEK293 TREx D1 cells, calcium flux, dopamine EC20 potentiation. D(1A) dopamine receptor (Homo sapiens), P21728. potentiation, % at 10 µM. actives 0.036% (n = 360,000); in the data active = potentiation above about 30%; also: 0% is about no effect
# D1 agonist = Allosteric Agonists of the Human D1 Dopamine Receptor: qHTS; HEK293 T-REx D1 cells, calcium flux, agonist mode; activation, % at 2 µM; AID 504660, 2011; actives 1% (n = 360,000); in the data active = activation above about 30%; also: 0% is about no effect
#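 Inducible HEK293 T-REx D1 cells, force-coupled to calcium signalling, were plated at 4000 cells/well with tetracycline and held overnight at 30 C. After no-wash calcium dye loading, compound-evoked calcium rise over 180 s flagged agonists.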
# DRD3 agonist = qHTS of D3 Dopamine Receptor Agonist: qHTS. D(3) dopamine receptor (Homo sapiens), P35462. D3R DiscoveRx beta-arrestin cells, luminescence, 90 min. max activation, %. actives 0.58% (n = 410,000). AID 652048, 2013; in the data active = max activation above about 30%; also: 0% is about no effect
#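 Agonist-mode cell screen: cells plated at 1500/well and incubated overnight at 37 °C, then exposed to library compounds for 90 min at 37 °C. Detection reagent was added for 30–60 min at room temperature, and luminescence was read.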
# BCR signal inh = qHTS Assay to Find Inhibitors of Chronic Active B-Cell Receptor Signaling; ABC-DLBCL IkBa-CBG/CBR reporter, luminescence ratio, 4 h; Potency, µM (doses to about 46.1 µM), for inactives: at the highest dose activity change, negative = inhibition, actives largely listed as inhibitors; actives 0.05% (n = 340,000); active = well fitted inhibition curve with a large enough effect in the signal ratio, with a control signal flat, not every such curve was filed as active; inconclusive = small, poorly fitted or top-dose-only effect, or effect the other way, or a change in a side signal; the % refers to the signal ratio;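 also: potency is read from the fitted curve at half-maximal effect; plate controls were basal doxycycline-induced cells for no effect and cells given 10 µM MG132 for full effect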
#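 Doxycycline induced both beetle luciferases in TMD8 lymphoma cells; IKK-driven degradation limits the IkappaBalpha-fused green signal, while red luminescence normalises for cell number and nonspecific effects. Compounds tested up to 46 uM, 4 hrs.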
# Numbers without * were called inactive; ? = inconclusive; . = no result given; ! = not active in a repeat. Most compounds without a hit are left out; they make up all but 6% or so of the library.
SMILES,D1 antagonist,DRD3 antagonist,D1 PAM,D1 agonist,DRD3 agonist,BCR signal inh
CC(C)N(C(=O)CSc1nc2ccc(Cl)cc2[nH]1)c1ccccc1,-44*,.,1,20,-2,.
CN(C)c1ccc(NC2=C(Cl)C(=O)c3ccccc3C2=O)cc1,-66*,-93*,-13,9,-21,?
CCOC(=O)c1ccc(NC(=O)c2c(NCc3cccs3)sc3c2CCCCC3)cc1,2,.,-3,5,-14,?
CC1=C(SCc2ccccc2)C(=O)c2ccccc2C1=O,.,-89*,.,.,-15,.
CCCOc1ccc(CC(=O)NNC(=S)Nc2ccccc2)cc1Br,-6,-56*,0,4,6,-21%
Cc1ccc(S(=O)(=O)NNC(=O)Nc2ccc(C)c(C)c2)c(C)c1,-35*,2,-3,1,5,3%
CCOc1ccc(CNC(=O)C2CCCN(S(=O)(=O)c3ccc4c(ccn4C)c3)C2)cc1 (stereo unspecified),-20,.,-3,4,6,.
COc1ccc(C(c2c(NC(C)=O)sc3c2CCCC3)N2CCN(CCO)CC2)cc1OC (stereo unspecified),-11,6,2,6,1,-2%
NS(=O)(=O)c1ccc(NC(=O)c2ccccc2Cl)cc1,7,0,-2,2,-1,-5%
CCOC(=O)c1c(NC(=O)c2cc(OCC)c(OCC)c(OCC)c2)sc2c1CCCCC2,15,.,0,-1,-2,.
COc1ccc(C(=O)NC2CC2)cc1OC1CCN(Cc2ccc(F)cc2)CC1,-40*,?,-20,1,-18,-6%
COc1ccc(N(CC(=O)Nc2ccc(C)c(C)c2)S(=O)(=O)c2c(C)noc2C)cc1,-42*,0,-12,4,-15,3%
Cc1ccccc1C(=O)NC(=S)Nc1ccc(S(=O)(=O)N2CCN(C)CC2)cc1,-4,-12,-12,7,-3,?
CCc1ccc2[nH]c(=O)c(CN(Cc3ccc4c(c3)OCO4)Cc3nnnn3C3CCCC3)cc2c1,10,15,-1,3,35*,?
Cc1nnc(NC(=O)c2nc(SCc3ccccc3F)ncc2Cl)s1,3,.,-1,1,3,.
Cc1ccnc(N2C3CCC2CC(O)(c2ccccc2)C3)n1 (stereo unspecified),10,-7,-2,1,4,?
Cc1ccc(NC(=O)CSc2nc3ccc(NC(=O)c4ccco4)cc3s2)cc1,7,.,0,0,6,.
CCOc1ccc(-n2c(=O)c3c(C)c(C(=O)N(C)C)sc3n(Cc3cc(C)ccc3C)c2=O)cc1,18,.,-1,0,-10,-10%
O=C(NCCCn1ccnc1)C(=O)NCC1OCCCN1S(=O)(=O)c1ccc(Cl)cc1 (stereo unspecified),-51*,-3,-5,0,2,7%
Cc1ccc(OCCn2c(Br)nc3c2c(=O)n(C)c(=O)n3C)cc1,-33*,15,-6,13,35*,0%
COC(=O)c1cc(=O)nc2sc3ccccc3n12,4,-51*,-6,3,0,?
CC1=CC(c2ccccc2)n2nnnc2N1 (stereo unspecified),-35*,-10,-5,5,2,2%
Cc1ccc2c(c1)C(=O)C(=O)N2CCCOc1ccccc1,8,-50*,-1,2,-7,?
Cc1c(C(=O)Nc2ccc(F)c(Cl)c2)oc2ccc(S(=O)(=O)N(C)C3CCCCC3)cc12,-21,.,-2,2,-12,-6%
CCNC(=S)NC1CC2CCCC(C1)N2Cc1ccco1 (stereo unspecified),8,-28,-4,1,-21,-23%
SMILES,D1 antagonist,DRD3 antagonist,D1 PAM,D1 agonist,DRD3 agonist,BCR signal inh
CN1CCc2cc(O)c(O)cc2C(c2ccccc2)C1 (stereo unspecified),-88*,1,-7,0,108*,3%
COc1ccc(-c2nc3c(C)cc(Br)cn3c2Cc2cccc(Cl)c2)cc1OC,.,15,.,.,2,.
COc1cc(CN2C[C@@H](CO)O[C@@H](n3cnc4c(NCCN(C)C)ncnc43)C2)cc(OC)c1OC,.,-22,.,.,-2,.
CCO[C@H]1C[C@@H](c2ccc(CC)cc2)N(S(=O)(=O)c2ccc(C)cc2)C2CC(c3ccc(CC)cc3)N(S(=O)(=O)c3ccc(C)cc3)CC21 (stereo partly specified),.,-8,.,.,-3,.
COc1c(Br)cc2c(C)c(C(=O)O)oc2c1Br,7,-15,-5,1,33*,9%
Nc1nc2nc(-c3ccccc3)cc(C(F)(F)F)c2s1,20,-8,11,-1,-4,?
O=C1c2ccccc2S(=O)(=O)N1Cc1nnc(-c2ccccc2Br)o1,-11,-9,-16,3,1,?
CCCCNCCCOc1ccc(C)cc1Br,-9,-67*,-5,21,0,-7%
Cc1ccc2c(c1)c1c(n2CC(O)CNC(C)(C)C)CCCC1 (stereo unspecified),4,15,-2,19,8,?
O=C(O)c1ccc(CNCc2cccc(Cl)c2)cc1,-24,6,-5,7,-2,6%
O=C(Nc1cccc(-c2cccc(Cl)c2)c1)C1CCN(Cc2nccs2)CC1,.,1,.,.,-7,.
CCC(=O)Nc1ccc2nc(SCc3ccc(C)cc3)sc2c1,-2,.,0,2,4,.
CCCC(CCC)C(=O)Nc1ccncc1,-7,4,-3,17,-1,3%
Fc1ccc(NC(=S)N2N=CCC2c2ccccc2)cc1 (stereo unspecified),-2,40,-4,77*,1,-6%
CCS(=O)(=O)c1c(Nc2cc(C)ccc2C)sc(C(=O)c2ccccc2)c1N,38,.,5,41*,-2,.
COc1ccc(CCNC(=O)c2ccc(Cl)c(S(=O)(=O)N(C)c3ccccc3)c2)cc1,-31*,63,-4,18,2,-2%
